Experiment [1] is described as follows: sensitizers of A549 cells to miR-34 induction, primary screen, imaging, A549 dox-inducible miR-34, nuclei and caspase counts (AID 1347080;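 active = compounds whose cell count with miR-34 switched on is under 0.7 times the count with it off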; also: test concentration not given here). The following applies: A549 miR-34 inducible, Hoechst nuclei count, 48 h.
Experiment [2] in a line: viability rescue of complex I mutant cybrids, primary screen, cell-based, galactose medium, ATP luminescence (AID 1645843).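 Also: positive z means more ATP and so rescue of galactose-driven cybrid death.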 The following applies: complex I mutant cybrid cells, 72 h, stronger effect = higher value.
Where [3] appears, read: stronger effect = lower value, cell number ratio, induced over uninduced.
The mark [4] stands for this setting: measured here: relative caspase fold change +Dox/-Dox.
The mark [5] stands for this setting: measured here: total cells with miR-34 induction, stronger effect = lower value.
Setting [6] is: measured here: total cells without miR-34 induction.

Results on 14 compounds are retold here after PubChem BioAssay.

Activity calls are given as the source filed them.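 The calls were made as follows, unless noted: active = z-score of at least 1.8 in each of two replicates, scored against plate mean and spread of sample wells; inactive = the rest.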

Take `CC(=O)[C@@]1(O)CCC2C3CC(C)C4=CC(=O)CC[C@]4(C)C3CC[C@@]21C` (stereo not given in full): the fold change in experiment [1] (setting [3]) was 0.817 (inactive); in experiment [1] (setting [4]) it was 0.742. The cell count in experiment [1] (setting [5]) stood at 7720; in experiment [1] (setting [6]) it was 9450. Moreover, the z-score in experiment [2] is -0.04 (inactive).

As for `CC[C@]1(O)CC2CN(CCc3c([nH]c4ccccc34)[C@@](C(=O)OC)(c3cc4c(cc3OC)N(C=O)C3[C@@](O)(C(=O)OC)C(OC(C)=O)[C@]5(CC)C=CCN6CC[C@]43C65)C2)C1` (stereo not given in full), the fold change in experiment [1] (setting [3]) was 0.746 (inactive); in experiment [1] (setting [4]) it was 1.38. Besides, the cell count in experiment [1] (setting [5]) turned out to be 1340; in experiment [1] (setting [6]), 1800. Also, the z-score in experiment [2] is -1.05 (inactive).

For the compound `CC(C)(C)NC(=O)C1CCC2C3CCC4NC(=O)C=C[C@]4(C)C3CC[C@]12C` (stereo not given in full), the fold change in experiment [1] (setting [3]) is 0.939 (inactive); in experiment [1] (setting [4]) it was 1.36. Further, the cell count in experiment [1] (setting [5]) is 8850; in experiment [1] (setting [6]), 9430. In addition, the z-score in experiment [2] was 0.345 (inactive).

In the case of `CCC1=CC2CN(C1)Cc1c([nH]c3ccccc13)[C@@](C(=O)OC)(c1cc3c(cc1OC)N(C)C1[C@@](O)(C(=O)OC)C(OC(C)=O)[C@]4(CC)C=CCN5CC[C@]31C54)C2` (stereo not given in full), the results for the fold change in experiment [1] (setting [3]) and in experiment [1] (setting [4]) were 1.19 (inactive) and 1.47, respectively. In addition, the results for the cell count in experiment [1] (setting [5]) and in experiment [1] (setting [6]) were 1620 and 1360, respectively. Besides, in experiment [2], the z-score is -1.06 (inactive).

`CCC(=O)O[C@]1(C(=O)SCF)C(C)CC2C3CC(F)C4=CC(=O)C=C[C@]4(C)[C@@]3(F)C(O)C[C@@]21C` (stereo not given in full): the fold change is 0.897 (inactive) in experiment [1] (setting [3]) and 1.65 in experiment [1] (setting [4]). Further, the cell count in experiment [1] (setting [5]) amounted to 6980; in experiment [1] (setting [6]), 7780. Further, the z-score in experiment [2] is 1.79 (inactive).

Turning to `COC1C(OC(C)=O)CC(=O)OC(C)CC=CC=CC(O)C(C)CC(CC=O)C1OC1OC(C)C(OC2C[C@@](C)(OC(=O)CC(C)C)C(O)C(C)O2)C(N(C)C)C1O` (stereo not given in full), the fold change is 1.04 (inactive) in experiment [1] (setting [3]) and 1.51 in experiment [1] (setting [4]). Moreover, the cell count came to 9630 in experiment [1] (setting [5]) and 9280 in experiment [1] (setting [6]). The z-score in experiment [2] is -1.59 (inactive).

Regarding `O=C1c2cccc3c2C(CCC3)CN1C1CN2CCC1CC2` (stereo not given), the fold change in experiment [1] (setting [3]) is 1.56 (inactive); in experiment [1] (setting [4]) it was 0.609. For the same compound, the cell count is 5340 in experiment [1] (setting [5]) and 3420 in experiment [1] (setting [6]). In experiment [2], the z-score was -0.005 (inactive).

In the case of `CC=C1C2C=C(C)C[C@]1(N)c1ccc(=O)[nH]c1C2`, the fold change in experiment [1] (setting [3]) was 0.883 (inactive); in experiment [1] (setting [4]), 1.22. Moreover, the cell count in experiment [1] (setting [5]) was found to be 10100; in experiment [1] (setting [6]), 11400. Also, the z-score in experiment [2] was 0.9 (inactive).

For the compound `O=C(OC1C(Oc2ccccc2COC(=O)C2(O)C=CCCC2=O)OC(CO)C(O)C1O)c1ccccc1` (stereo not given), the fold change in experiment [1] (setting [3]) is 0.897 (inactive); in experiment [1] (setting [4]) it was 1.99. In addition, the cell count was determined as 1640 in experiment [1] (setting [5]) and 1830 in experiment [1] (setting [6]). Moreover, the z-score in experiment [2] was -1.2 (inactive).

`O=C(OC1CC2CC3CC(C1)N2CC3=O)c1c[nH]c2ccccc12` (stereo not given): the fold change in experiment [1] (setting [3]) is 0.871 (inactive); in experiment [1] (setting [4]), 2.24. The cell count stood at 8970 in experiment [1] (setting [5]) and 10300 in experiment [1] (setting [6]). Also, the z-score in experiment [2] is 0.88 (inactive).

In the case of `CC=CC(=O)N(CC)c1ccccc1C`, the fold change in experiment [1] (setting [3]) was 0.962 (inactive); in experiment [1] (setting [4]) it was 1.8. Also, the cell count came out at 9730 in experiment [1] (setting [5]) and 10100 in experiment [1] (setting [6]). In addition, in experiment [2], the z-score was 0.595 (inactive).

For the compound `CC(=O)OC1CC2CCC3C(CC[C@@]4(C)C3CC([N+]3(C)CCCCC3)C4OC(C)=O)[C@@]2(C)CC1N1CCCCC1` (stereo not given in full), the fold change is 0.934 (inactive) in experiment [1] (setting [3]) and 1.76 in experiment [1] (setting [4]). Further, the cell count was 9160 in experiment [1] (setting [5]) and 9800 in experiment [1] (setting [6]). Also, in experiment [2], the z-score was 0.43 (inactive).

For `Nc1nc(Cl)nc2c1ncn2C1OC(CO)C(O)C1O` (stereo not given), the fold change in experiment [1] (setting [3]) was 1.26 (inactive); in experiment [1] (setting [4]), 0.688. In addition, the figures for the cell count in experiment [1] (setting [5]) and in experiment [1] (setting [6]) were 2120 and 1680, respectively. Also, in experiment [2], the z-score was -0.02 (inactive).

On to `CC1CC2C3CCC4=CC(=O)C=C[C@]4(C)[C@@]3(F)C(O)C[C@]2(C)C1C(=O)CO` (stereo not given in full), for which the fold change in experiment [1] (setting [3]) is 0.805 (inactive); in experiment [1] (setting [4]) it was 1.08. For the same compound, the cell count in experiment [1] (setting [5]) is 6880; in experiment [1] (setting [6]) it was 8550. Besides, the z-score in experiment [2] is 1.76 (inactive).
